Laboratory results published in PubChem BioAssay (Tox21).
Several values for one entry are separate records, joined by “and”; a condition that tells them apart may be missing. Equal entries are not always repeated. Inconclusive results are not listed. The source holds several records for some structures; these can differ, active in one and inactive in another. Activity calls are given as the source filed them. The call rests on the fitted dose curve.

assay: qHTS assay to identify small molecule antagonists of the sonic hedgehog signaling (Shh) pathway (AID 1259369); details: NIH/3T3 Gli1-Luc reporter, Shh antagonist, luminescence 24 h; series mostly up to 92.4 µM; activity change, negative = inhibition: at the top concentration; further: nearly all actives have a fitted effect of over 45% in size
Source text: U.S. Tox21 Program National Center for Advancing Translational Sciences [NCATS] NIH Chemical Genomics Center [NCGC] U.S. Environmental Protection Agency [EPA] National Institutes of Environmental Health Sciences [NIEHS] National Toxicology Program [NTP] U.S. Food and Drug Administration [FDA] Tox21 Assay Overview: The sonic hedgehog (Shh) pathway is essential for normal embryonic development. Dysregulation of the Shh pathway can cause severe developmental defects in organs. Therefore chemicals that interfere with the pathway are potential developmental toxicants. A cell line designated 3T3Gli1-Luc (DMB/OARSA/CFSAN/FDA, Laurel, MD), a NIH/3T3 derived clone containing stably integrated Gli1-Luc reporter is used to detect chemical interference of the Shh pathway, by changes in the expression of the firefly Luc gene under the control of the Gli1 transcriptional response element. This cell line was used to screen Tox21 libraries for identifying and prioritizing the potential developmental toxicants that interfere Shh pathway. Conditioned medium-stimulated mode was used to screen for chemicals inhibiting Shh signaling.
Tox21 Assay Protocol Summary: 3T3 Gli1-Luc cells were dispensed at 2,000 per well in 5uL of culture medium into white solid bottom 1536-well plates (Greiner Bio-One, Monroe, NC) using a Multidrop Combi (Thermo Scientific, Waltham, MA) dispenser. The assay plates were incubated at 37 C and 5% CO2 for 4hr, and then 23nL of compounds dissolved in DMSO and positive control were transferred using a Pintool station (Wako, San Diego, CA). The compound transfer was followed by the addition of 1ul conditioned medium or assay buffer using two separate tips of Flying Reagent Dispenser (FRD, Aurora Discovery, San Diego, CA). The assay plates were incubated at 37C and 5% CO2 for 24hr. For luciferase read, 4uL of Amplite Luciferase reporter gene assay reagent (AAT Bioquest, Inc. Sunnyvale, CA) was added to each well of the assay plates using FRD and incubated at room temperature for 30min. The luminescence signal was measured using a ViewLux plate reader (Perkin Elmer, Shelton, CT).
On the % scale 0 is the no-effect control and ±100 the full control effect; potency means the concentration at half of the fitted maximal effect.

SMILES | Potency | activity change, negative = inhibition
CCc1cc(C(C)(C)C)c(O)c(C(C)(C)C)c1 | inactive | 
Oc1c(Cl)cc(Cl)c(Cl)c1Cc1c(O)c(Cl)cc(Cl)c1Cl | 1.93 µM (active) and 1.54 µM (active) | 
CC(C)CCOCc1ccccc1 |  | 1.51% (inactive)
O=C(Cl)c1cccc(C(=O)Cl)c1 | inactive | 
c1ccc2cc3c(ccc4ccccc43)cc2c1 | inactive | 
CNC1(C)C2CCC(C2)C1(C)C (stereo not given) |  | -9.37% [at 42.5 µM] (inactive)
O=C(O)c1cc(Cl)cc(Cl)c1 |  | -8.44% (inactive)
CC[C@H]1CN2CCc3cc(OC)c(OC)cc3[C@@H]2C[C@@H]1C[C@H]1NCCc2cc(OC)c(OC)cc21 | 8.7 nM (active) and 2.7 nM (active) | 
C=CS(=O)(=O)O |  | -11.9% (inactive)
CC(C)(C)c1ccccc1 |  | 19.3% (inactive)
CN(C)c1ccc2nc3ccc(=[N+](C)C)cc-3sc2c1 | 739 nM (active) and 1.09 µM (active) and 596 nM (active) | 
CCC(=O)/C=C/C1C(C)=CCCC1(C)C (stereo not given) |  | 5.47% (inactive)
COc1cc(C(=S)N2CCOCC2)ccc1O |  | 26.8% [at 42.5 µM] (inactive)
CCCN[C@H]1CCc2nc(N)sc2C1 |  | 21.8% [at 42.5 µM] (inactive)
COc1nc(C)nc(Cl)c1NC1=NCCN1 |  | 6.75% [at 42.5 µM] (inactive)
CC(=O)N[C@@H](CS)C(=O)O | inactive | 
Cc1cc(C(C)(C)C)c(O)c(C(C)(C)C)c1 | inactive | 
O=Nc1ccc(Nc2ccccc2)cc1 | 1.38 µM (active) and 2.43 µM (active) | 
CN1C(=O)c2ccc([N+](=O)[O-])cc2C1=O |  | 6.32% (inactive)
CC(C)CCOC(=O)c1ccc(N(C)C)cc1 |  | 56.4% [at 42.5 µM] (inactive)

SMILES | Potency | activity change, negative = inhibition
CCOc1ccccc1C(N)=O |  | 1.62% (inactive)
CCC[C@H](N[C@@H](C)C(=O)N1[C@H](C(=O)O)C[C@@H]2CCCC[C@@H]21)C(=O)OCC | inactive | 
CCCCCCCCCCCCCC[P+](CCCC)(CCCC)CCCC | 24.2 nM (active) and 61.1 nM (active) | 
CCN(CC)C(=O)Nc1ccc(OCC(O)CNC(C)(C)C)c(C(C)=O)c1 (stereo not given) |  | -2.23% [at 42.5 µM] (inactive)
CC(=O)O[C@]1(C(C)=O)CC[C@H]2[C@@H]3C[C@H](C)C4=CC(=O)CC[C@]4(C)[C@H]3CC[C@@]21C | 19.3 µM (active) | 
C[N+]1([O-])CCOCC1 |  | 8.47% (inactive)
O=C(OCc1ccccc1)c1ccc(O)cc1 | 43.3 µM (active) and inactive | 
O=C(O)Cn1cnnn1 |  | 5.38% [at 42.5 µM] (inactive)
COc1ccc(Cc2cnc(N)nc2N)cc1OC |  | -11.2% [at 42.5 µM] (inactive)
CCOC(=O)C(C)C(C)=O (stereo not given) |  | 21.3% (inactive)
CC(=O)C1=C(C)[C@@H]2C[C@@]3(C1)[C@H](C)CC[C@H]3C2(C)C | inactive | 
O=C1OC2(c3ccc(O)cc3Oc3cc(O)ccc32)c2ccccc21 | inactive | 
OCCN1CCNCC1 | inactive | 
CO[Si](OC)(OC)c1ccccc1 |  | 3.68% (inactive)
O=C1CC2(CCCC2)CC(=O)N1CCCCN1CCN(c2ncccn2)CC1 | 19.3 µM (active) and inactive | 
CCN1CCCC1CNC(=O)c1cc(S(=O)(=O)CC)c(N)cc1OC (stereo not given) |  | -19.5% [at 42.5 µM] (inactive)
CCCCC/C=C/CC1CC(=O)OC1=O (stereo not given) |  | 1.31% (inactive)
CC(C)(C)NCC(O)c1cc(O)cc(O)c1 (stereo not given) |  | 27.6% [at 42.5 µM] (inactive)
C=C(C)C(=O)O |  | -0.421% (inactive)
CCn1c2ccccc2c2cc(N)ccc21 | 15.2 µM (active) and inactive | 
